# Experimental data as given in PubChem BioAssay AID588382 (National Center for Advancing Translational Sciences (NCATS), 2011).
# In all, about 1,300 compounds went through this assay and about 150 (12%) were called active. A call without a number means that no potency is given here. Roughly 30% stayed inconclusive and do not appear here. The call rests on the fitted dose curve; in most records, active means well fitted cell-killing curve with a large enough effect; inconclusive means small, poorly fitted or top-dose-only effect, or effect the other way; inactive means flat fitted curve, though single readings scatter. For the sample, actives were picked, then their nearest neighbours and some compounds at random.
# Assay: qHTS of small molecules that selectively kill Giardia lamblia: Hit Validation in HepG2 cytotox;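 further: compound exposure lasted overnight at 37 deg C; nearly all actives have a fitted effect of over 55% in size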
# Conditions: cell viability; Potency: HepG2 cytotoxicity; series mostly up to 38.3 µM
# How it was run: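 Counterscreen cytotoxicity: ATPLite luminescence (15 min, room temperature) measured in HepG2 cells exposed overnight at 37 deg C to pin-transferred compound (23 nL) after overnight pre-incubation.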
# Potency means the concentration at half of the fitted maximal effect.
row,SMILES,Potency
1,COC(=O)N/N=C/c1ccc([N+](=O)[O-])s1,inactive
2,COc1ccc(-n2nc([N+](=O)[O-])c(=NCc3cccnc3)n2O)cc1,inactive
3,CCn1nc(-c2ccc(C)cc2)nc2c(=O)n(C)c(=O)nc1-2,5.21 µM (active)
4,O=Nc1c2ccc[nH]c-2c2ccc([N+](=O)[O-])cc12,inactive
5,N#CC1C=Cc2c(ccc3ccccc23)N1C(=O)c1ccccc1 (stereo not drawn),inactive
6,O=C(NNC(=O)c1cc(-c2ccncc2)nc2ccccc12)c1ccccc1O,inactive
7,CC(=O)c1ccc(NC(=O)COC(=O)c2ccccc2N=Nc2ccc(N(C)C)cc2)cc1,inactive
8,[O-][n+]1c2ccccc2c2n1CCN=C2c1ccc(Cl)cc1,inactive
9,Cn1c(=O)c(=O)n(C)c2cc([N+](=O)[O-])c(N3CCOCC3)cc21,inactive
10,COC(=O)[C@@]1(Cc2ccc(OC)cc2)[C@H]2c3cc(C(=O)N4CCCC4)n(CCn4cc([N+](=O)[O-])nc4C)c3C[C@H]2CN1C(=O)c1ccccc1,inactive
11,Cc1ccc(S(=O)(=O)N2[C@@H](c3cccc(Cl)c3)C(C(=O)O)=CC[C@H]2c2cccc(C)c2)cc1,inactive
12,Cc1[nH]c2ccccc2c1C(=O)C(C)OC(=O)c1ccc([N+](=O)[O-])o1 (stereo not drawn),inactive
13,Cc1ccc(NC(C)C(=O)N/N=C/c2ccc([N+](=O)[O-])s2)cc1 (stereo not drawn),inactive
14,CC1(C)CC2CC(C)(CN2S(=O)(=O)c2cccc(C(=O)O)c2)C1 (stereo not drawn),inactive
15,O=C(O)c1cccc(S(=O)(=O)N(Cc2ccccc2)c2ccccc2Cl)c1,inactive
16,CCC(C)Nc1ccc(NC(C)CC)cc1 (stereo not drawn),0.165 µM (active)
17,O=C1CC(c2ccc(F)cc2)CC2=C1C(c1ccc([N+](=O)[O-])o1)Nc1ccccc1N2 (stereo not drawn),inactive

row,SMILES,Potency
1,Cn1nc(N)c2c(-c3ccccc3)c(C#N)c(N)nc21,inactive
2,CCn1c(=NC(=O)c2cccc(N3C(=O)CCC3=O)c2)sc2c(OC)ccc(OC)c21,inactive
3,O=C(COc1cccnc1[N+](=O)[O-])Nc1ccc(F)cc1,inactive
4,CN(C(=O)CN1CCN(c2ccc([N+](=O)[O-])cn2)CC1)c1ccccc1,inactive
5,CN(C)C(=O)c1cc([N+](=O)[O-])cc([N+](=O)[O-])c1N(C)C,inactive
6,O=C(Nc1nc2ccccc2s1)c1ccc([N+](=O)[O-])o1,inactive
7,COc1cccc([C@@H]2CC=C(C(=O)O)[C@H](c3ccccc3F)N2S(=O)(=O)c2ccc(C)cc2)c1,inactive
8,O=C(c1ccc(CSc2nc3ccncc3[nH]2)cc1)N1CCCCCC1,0.927 µM (active)
9,O=C(Nc1ccccc1N1CCOCC1)c1ccc([N+](=O)[O-])o1,inactive
10,CCOC(=O)CSc1ccc(C(=O)NCCCN2CCOCC2)cc1[N+](=O)[O-],inactive
11,Cc1c(Br)c([N+](=O)[O-])nn1C(C)C(=O)Nc1ccc2c(c1)OCO2 (stereo not drawn),inactive
12,C/C(=N\NC(=O)COc1ccc(C)cc1Br)c1cc([N+](=O)[O-])cs1,inactive
13,COc1ccc2nc(C)cc(N/N=C/c3ccc(F)cc3)c2c1,2.33 µM (active)
14,Cc1ccn(-c2ccc(NC(=O)c3cccs3)cc2)n1,9.27 µM (active)
15,O=C(CSc1ccsc1[N+](=O)[O-])N1CCN(c2ccccn2)CC1,inactive
16,CCc1ccc([C@@H]2CC=C(C(=O)O)[C@H](c3cccc(Cl)c3)N2S(=O)(=O)c2ccc(C)cc2)cc1,inactive
